Experimental data: PubChem BioAssay (NCATS)
Results filed as inconclusive are left out. A call without a number means that no potency is given here. Activity calls are given as the source filed them. Unless noted, the call rests on the fitted dose curve; in most records, active means well fitted curve in the direction sought with a large enough effect; inconclusive means small, poorly fitted or top-dose-only effect, or another doubt; inactive means no such curve, though single readings can be large; an effect the other way counts as inactive or inconclusive.

How the values were obtained:
[1] = tested on: Zika virus NS2B-NS3 protease (linked construct); assay: Primary screen NINDS Rhodamine qHTS for Zika virus inhibitors (AID 1347160); further: nearly all actives have a fitted effect of over 55% in size; further: potency means the concentration at half of the fitted maximal effect
Outline: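 Enzyme (25 nM, linked NS2B-NS3) was preincubated 15 min with compound in 10 mM Tris-HCl pH 8.0, 0.01% Tween 20. Rhodamine110 substrate (1.5 microM) was then added and fluorescence read at start and after 15 min.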

[2] = U-118MG Cancer Cell Toxicity qHTS against the NCATS CANVASS Library (AID 1347351); further: potency means the concentration at half of the fitted maximal effect; on activity change, negative = cytotoxicity: series mostly up to about 38 µM
Outline: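 Following a 4 h pre-incubation of 1000 seeded cells, compounds were pinned in an 11-pnt dilution series and left for 72 h; viability then came from CellTiter-Glo.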

[3] = G06 Cancer Cell Toxicity qHTS against the NCATS CANVASS Library (AID 1347368); further: nearly all actives have a fitted effect of over 60% in size; further: potency means the concentration at half of the fitted maximal effect; on activity change, negative = cytotoxic: series mostly up to about 46 µM
Outline: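 Quantitative HTS in G06 cells (dog glioma): 72 hr treatment, 11 concentrations, then ATP-based luminescent viability readout; bortezomib 0.1 nM–4.6 uM final as reference.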

[4] = Vero-766 cells viability qHTS against the NCATS CANVASS Library: Counterscreen for Zika virus inhibition assay (AID 1347394); further: nearly all actives have a fitted effect of over 60% in size; further: potency means the concentration at half of the fitted maximal effect; on activity change, negative = cytotoxic: series mostly up to about 46 µM
Outline: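 Counterscreen for toxicity: Vero 766 cells exposed 72 h to an 11-point compound series, viability by CellTiter-Glo.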

[5] = Viability qHTS for inhibitors of the SERCaMP assay screened against the NCATS CANVASS Library (AID 1347400); further: nearly all actives have a fitted effect of over 70% in size; further: potency means the concentration at half of the fitted maximal effect; on activity change, negative = cytotoxicity: series mostly up to about 92 µM
Outline: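 Measures loss of viability in SERCaMP reporter SH-SY5Y cells treated for 48 h with compounds; luminescent ATP detection by CellTiter-Glo.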

[6] = Redox Reaction Profiling qHTS: Assay Interference Panel against the NCATS CANVASS Library (AID 1347401); further: potency means the concentration at half of the fitted maximal effect
Outline: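 Quantitative HTS over an 11-point series was run in HEPES pH 7.3 with 50 mM NaCl, 200 uM DTT and 5 uM resazurin. Initial and 15-min resorufin fluorescence readings were taken.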

[7] = UWB1.289-WTBRCA1 Cancer Cell Toxicity qHTS against the NCATS CANVASS Library (AID 1347354)
Outline: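 Using an ATP-based luminescent reagent after three days of treatment, toxicity is scored across an eleven-concentration range in wells holding 1000 cells each.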

[8] = KB-3-1 Cancer Cell Toxicity qHTS against the NCATS CANVASS Library (AID 1347366); further: nearly all actives have a fitted effect of over 75% in size; further: potency means the concentration at half of the fitted maximal effect; on activity change, negative = cytotoxicity: series mostly up to about 46 µM
Outline: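 Cytotoxicity toward KB-3-1 cells (500/well, DMEM + 10% FBS) was scored by CellTiter-Glo luminescence following 72 hr exposure at 37C, with bortezomib titrated as control.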

[9] = Secretion counterscreen for inhibitors of the SERCaMP assay screened against the NCATS CANVASS Library (AID 1347390);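 further: light from luciferase secreted into medium read as a measure of general secretion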; further: potency means the concentration at half of the fitted maximal effect
Outline: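 Natural products are titrated in an 11-point series up to 77 uM onto SH-SY5Y-GLuc STOP cells for 20 h. Secreted reporter activity is measured as coelenterazine-driven luminescence, with Brefeldin A on each plate.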

[10] = NCATS anti-infectives library activity on HEK293 viability as a counter-qHTS vs the C. elegans viability qHTS (AID 1745854);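 further: HEK293 cells exposed to compounds for 24 hr before the viability read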
Outline: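 Compound titrations (final up to 41.7 uM) were incubated with HEK293 cells for 24 hr at 37C under 5% CO2. Viable cells were quantified with CellTiter-Glo after 10 min at ambient temperature.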

[11] = Confirmatory screen NINDS Rhodamine qHTS for Zika virus inhibitors (AID 1347161); further: potency means the concentration at half of the fitted maximal effect; nearly all actives have a fitted effect of over 60% in size
Outline: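 qHTS dose-response: 25 nM linked protease, pH 8.0 Tris/Tween buffer, cpd titration, 15 min RT preinc, 1.5 microM Rhod110 peptide, 15 min reaction (~15% conversion), Ex480/Em540; 4-parameter Hill fit.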

[12] = qHTS to identify inhibitors of the type 1 interferon - major histocompatibility complex class I in skeletal muscle: primary screen against the NCATS Mechanism Interrogation Plate v5.0 (MIPE) Libary (AID 1347411); further: nearly all actives have a fitted effect of over 65% in size
Outline: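 IFN-beta-driven (4 ng/ml) HLA-B-HiBit expression in CRISPR-tagged C25cl48 myoblasts; compounds 11-pt, 1:3, max 46 uM, 24 hr exposure; lytic NanoLuc complementation luminescence.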

[13] = NCATS anti-infectives library activity on the primary C. elegans qHTS viability assay (AID 1745855; calls by dose curve)
Outline: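 Titration-based screen in worms: eggs hatched overnight in M9, L1 larvae fed TOP10 capsules in S medium with compound, incubated 21 °C for 7 days; fluorescent objects gated by size and intensity at days 0, 3 and 7.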

[14] = qHTS drug screen for cell cycle checkpoint inhibitors in PARPi-resistant BRCA-mutant ovarian cancer cell lines. (AID 1963452; calls by dose curve); settings: PEO1/OlaR viability, CellTiter-Glo luminescence, 96 h, stronger effect = lower value
Outline: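 PEO1, PEO4 and PEO1/OlaR ovarian cancer cells, 600 per well, exposed 96 h at 37C to a dilution series. Viability read by CellTiter-Glo luminescence, normalized to DMSO and empty wells; activity summarized as Z-AUC.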

For CC(C)=CC[C@H]1C[C@@]2(CC=C(C)C)C(=O)[C@](CC=C(C)C)(C(=O)C(C(=O)c3ccccc3)=C2O)C1(C)C, which Potency [1] is on record?
The Potency was 4.4 µM (active).

With C=C(C)CC[C@H](Cc1c(O)cc(O)c2c1O[C@H](c1ccc(O)cc1)CC2=O)C(=C)C as the compound, how does the Potency [1] read?
Its Potency is 15.6 µM (active).

And the Potency [2]?
The Potency was “inactive”.

What about the Potency [3] of the same compound?
Its Potency is “inactive”.

And the Potency [4]?
The Potency was 18.6 µM (active).

And the Potency [5]?
The Potency was “inactive”.

What about the Potency [6] of the same compound?
Its Potency is “inactive”.

What does the source list for Cc1occ2c1C(=O)c1c(cc(O)c(O)c1O)C2=O?
Potency [1]: 13.9 µM (active); Potency [2]: 13.3 µM (active); Potency [7]: inactive; Potency [8]: inactive; Potency [9]: inactive; Potency [5]: inactive

What does the source list for COc1cc(C2OCC3C(c4ccc(O)c(OC)c4)OCC23)ccc1O (stereo not drawn)?
Potency [1]: inactive; outcome [7]: inactive [at 7.64 µM]; activity change, negative = cytotoxic [4]: -3.52% [at 9.19 µM] (inactive); activity change, negative = cytotoxicity [5]: -10.2% [at 18.4 µM] (inactive); activation (redox signal) [6]: -17.9% [at 11.4 µM] (inactive)

Which results are given for C[C@]12CC[C@]3(C1)[C@H](CC2=O)C[C@@H](OC(=O)c1ccccc1)[C@H]1[C@](C)(C(=O)O)CCC[C@@]13C?
Potency [1]: 19.6 µM (active); Potency [7]: inactive; Potency [4]: 6.6 µM (active); Potency [6]: inactive

Which Potency [1] does the source give for C=CC(CCCCC)C1C(=O)NC(=O)C1C(=O)C1C2C(C)CC(C(=O)O)CC2CC1(O)C(=O)/C=C/C (stereo not drawn) here?
Its Potency is 6.21 µM (active).

And the Potency [2]?
The Potency was “inactive”.

And the Potency [7]?
The Potency was “inactive”.

What about the Potency [3] of the same compound?
The Potency was “inactive”.

And the Potency [9]?
The Potency was “inactive”.

What about the Potency [4] of the same compound?
The Potency was “inactive”.

What about the Potency [5] of the same compound?
Its Potency is “inactive”.

What about the Potency [6] of the same compound?
Its Potency is “inactive”.

Which Potency [1] does the source give for C=CC(CCCCC)C1C(=O)NC(=O)C1C(=O)C1C(/C=C/C)C=CC2CC(C(=O)O)CC(C)C21 (stereo not drawn) here?
Its Potency is 3.92 µM (active).

What about the Potency [4] of the same compound?
The Potency was 23.4 µM (active).

And the Potency [5]?
The Potency was “inactive”.

And the Potency [6]?
Its Potency is “inactive”.

For O=c1cc(-c2ccc(O)c(O)c2)oc2cc(O[C@@H]3O[C@H](CO)[C@@H](O)[C@H](O)[C@H]3O)cc(O)c12, which Potency [1] is on record?
Its Potency is 17.5 µM (active).

What about the Potency [2] of the same compound?
The Potency was “inactive”.

And the Potency [5]?
The Potency was “inactive”.

And the Potency [6]?
Its Potency is “inactive”.

And the Potency [10]?
The Potency was “inactive”.

With CC(=O)O[C@H]1c2ccccc2-c2c3c(cc4c2[C@@H]1N(C(C)=O)CC4)OCO3 as the compound, how does the Potency [1] read?
Its Potency is 55.3 µM (active).

And the Potency [9]?
Its Potency is “inactive”.

What about the Potency [6] of the same compound?
The Potency was “inactive”.

Which Potency [1] does the source give for CC(=O)Oc1cc2c(c(OC(C)=O)c1C1CCc3cc(Cl)c(Cl)n31)C(=O)n1c-2cc(Cl)c1Cl (stereo not drawn) here?
Its Potency is 3.92 µM (active).

And the Potency [2]?
The Potency was 13.3 µM (active).

What about the Potency [8] of the same compound?
Its Potency is 23.5 µM (active).

What about the Potency [3] of the same compound?
Its Potency is 14.8 µM (active).

What about the Potency [4] of the same compound?
The Potency was 9.33 µM (active).

And the Potency [5]?
Its Potency is 42.8 µM (active).

With C/C(=C\CC[C@@H](C)[C@H]1CC[C@]2(C)C3=CCC4C(C)(C)[C@@H](O)C[C@@H](O)[C@]4(C)C3[C@H](O)C[C@@]12C)CO (stereo partly drawn) as the compound, how does the Potency [1] read?
The Potency was 19.6 µM (active).

And the Potency [2]?
The Potency was “inactive”.

What about the Potency [7] of the same compound?
The Potency was “inactive”.

And the Potency [8]?
The Potency was “inactive”.

And the Potency [9]?
The Potency was “inactive”.

What about the Potency [4] of the same compound?
Its Potency is 33.1 µM (active).

And the Potency [5]?
The Potency was “inactive”.

Which results are given for C[C@]12CCC[C@](C)(C(=O)O)[C@@H]1CC[C@@]1(C)c3cocc3CC[C@H]21?
Potency [1]: 15.6 µM (active); Potency [7]: inactive; Potency [3]: inactive; Potency [9]: inactive; Potency [5]: inactive

With COc1cc(O)c(C(=O)[C@@H]2[C@H](CC=C(C)C)C(C)=CC[C@H]2c2ccccc2)c(O)c1 as the compound, how does the Potency [1] read?
The Potency was 15.6 µM (active).

And the Potency [2]?
Its Potency is 7.49 µM (active).

And the Potency [8]?
The Potency was 20.9 µM (active).

What about the Potency [3] of the same compound?
Its Potency is “inactive”.

And the Potency [6]?
Its Potency is “inactive”.

Which results are given for COC12OC1(C13OC1(OC)C(=O)c1cc4cc(C)oc(=O)c4c(O)c1C3O)C(O)c1c(cc3cc(C)oc(=O)c3c1O)C2=O (stereo not drawn)?
Potency [1]: 3.11 µM (active); Potency [2]: inactive; Potency [7]: inactive; Potency [8]: inactive; Potency [9]: inactive; Potency [4]: 23.4 µM (active); Potency [5]: inactive

With COc1cc2c(c(O)c1O)C(=O)c1c(coc1C)C2=O as the compound, how does the Potency [1] read?
The Potency was 3.11 µM (active).

And the Potency [8]?
The Potency was “inactive”.

And the Potency [3]?
Its Potency is 11.8 µM (active).

And the Potency [9]?
Its Potency is 27.2 µM (active).

And the Potency [5]?
The Potency was 15.2 µM (active).

And the Potency [6]?
The Potency was 0.764 µM (active).

For CCC(=O)CCCCC[C@@H]1NC(=O)[C@H]2CCCCN2C(=O)[C@H](C(C)C)NC(=O)[C@H](Cc2cn(OC)c3ccccc23)NC1=O, which Potency [1] is on record?
Its Potency is 13.9 µM (active).

What about the Potency [2] of the same compound?
Its Potency is 3.75 µM (active).

And the Potency [8]?
Its Potency is 7.43 µM (active).

And the Potency [3]?
The Potency was 4.69 µM (active).

And the Potency [6]?
Its Potency is “inactive”.

Which Potency [1] does the source give for Cc1cc(C)c(O)c(C(=O)CC2CC(=O)NC(=O)C2)c1 here?
Its Potency is “inactive”.

What about the Potency [8] of the same compound?
Its Potency is 13.2 µM (active).

And the Potency [3]?
The Potency was 2.64 µM (active).

For C=C[C@]1(C)CC[C@@H]([C@H](C)C(=O)CC=C(C)C)O1, which Potency [2] is on record?
Its Potency is “inactive”.

What about the Potency [7] of the same compound?
The Potency was “inactive”.

What about the Potency [8] of the same compound?
Its Potency is “inactive”.

What about the Potency [3] of the same compound?
Its Potency is “inactive”.

What about the Potency [5] of the same compound?
Its Potency is “inactive”.

What does the source list for CN(C)c1cc(NC(=O)CNC(C)(C)C)c(O)c2c1C[C@H]1C[C@H]3[C@H](N(C)C)C(=O)C(C(N)=O)=C(O)[C@]3(O)C(=O)C1=C2O?
Potency [11]: 1.97 µM (active); Potency [12]: inactive; Potency [10]: inactive; Potency [13]: inactive; Z-AUC [14]: 1.31 (inactive); Z-AUC ([14]; measured here: PEO1 parental Z-AUC): 1.13; Z-AUC ([14]; measured here: PEO4 Z-AUC): 1.05

With COc1ccc([C@@H]2CC(=O)c3c(cc(O)c(C/C=C(\C)CCC=C(C)C)c3O)O2)cc1 as the compound, how does the Potency [1] read?
The Potency was 7.2 µM (active).

And the activity change, negative = cytotoxicity [7]?
Its activity change, negative = cytotoxicity is -3.16% [at 7.64 µM] (inactive).

And the activity change, negative = cytotoxicity [8]?
The activity change, negative = cytotoxicity was -3.45% [at 9.19 µM] (inactive).

And the activity change, negative = cytotoxicity [5]?
The activity change, negative = cytotoxicity was -0.051% [at 18.4 µM] (inactive).

And the activation (redox signal) [6]?
The activation (redox signal) was -16.9% [at 11.4 µM] (inactive).
